Source: PubChem BioAssay (several laboratories)
Only some compounds are listed: those with a hit (about 4.3% of all), similar ones and a draw of the others.
FGF22 binding: binders of recombinant human FGF22 by thermal shift. AID 651658. SYPRO orange fluorescence; percent of sucrose octasulfate shift, DMSO zero. Q9HCT0. 1.5% of 340,000 active. activity (Tm shift, normalised), % at 9.99 µM;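 active = mean Tm shift, scaled 0 neutral to 100 positive control, at about 1.3% or above, every replicate too, limit read from the data; inconclusive = no clear call, values can overlap the other calls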
Target sequence (Q9HCT0 whole entry, looked up): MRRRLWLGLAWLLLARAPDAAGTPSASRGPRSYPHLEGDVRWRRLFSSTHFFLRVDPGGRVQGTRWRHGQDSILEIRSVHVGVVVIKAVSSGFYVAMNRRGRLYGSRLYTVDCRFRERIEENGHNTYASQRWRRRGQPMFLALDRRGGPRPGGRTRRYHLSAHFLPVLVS
MITF act: activators of MITF-driven TRPM1 promoter activity in SK-MEL-5 cells; SK-MEL-5 TRPM1-promoter luciferase, 24 h; % of positive control, neutral wells = 0; activation, % at 12.5 µM; 0.75% of 300,000 active;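 active = mean activation of at least 80% with every replicate also reaching 80%; inconclusive = mean reaches 80% but some replicate falls short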
SMARCA2 activ: activators of SMARCA2 function; MG213 cells, MMTV-luciferase reporter, dexamethasone, overnight; AID 652017; 1% of 370,000 active; activation, % at 9.1 µM; in the data active = activation above about 7.8%
esBAF inh: inhibitors of esBAF chromatin remodeling in mouse ES cells; Bmi1-luciferase knock-in reporter, 24 h; 100% = twice the neutral-well signal; reporter increase, % at 12.5 µM; 2% of 350,000 active; AID 602393; in the data active = activation above about 40%; inconclusive = no clear call, values can overlap the other calls;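 also: a rise in the Bmi1 reporter signal indicates esBAF inhibition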
Wnt act: Wnt/beta-catenin pathway activation | Wnt/beta-catenin reporter cell assay, activator, plate reader | activation, % at 9.35 µM | 1.2% of 300,000 active | AID 743398; in the data active = activation above about 30%, passing the limit was not always enough; inconclusive = no clear call, values can overlap the other calls
AF4-AF9 inh: MLL-AF4/AF9 protein interaction inhibition; P42568; AlphaScreen, biotin-AF4 peptide binding to FLAG-AF9; inhibition, % at 10 µM; 0.47% of 350,000 active;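 active = every replicate reaching a set inhibition limit, whatever the replicate mean, cut at about 25% in these data; inconclusive = mean inhibition reaches that limit but some replicates miss it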
Target sequence (P42568 whole entry, looked up): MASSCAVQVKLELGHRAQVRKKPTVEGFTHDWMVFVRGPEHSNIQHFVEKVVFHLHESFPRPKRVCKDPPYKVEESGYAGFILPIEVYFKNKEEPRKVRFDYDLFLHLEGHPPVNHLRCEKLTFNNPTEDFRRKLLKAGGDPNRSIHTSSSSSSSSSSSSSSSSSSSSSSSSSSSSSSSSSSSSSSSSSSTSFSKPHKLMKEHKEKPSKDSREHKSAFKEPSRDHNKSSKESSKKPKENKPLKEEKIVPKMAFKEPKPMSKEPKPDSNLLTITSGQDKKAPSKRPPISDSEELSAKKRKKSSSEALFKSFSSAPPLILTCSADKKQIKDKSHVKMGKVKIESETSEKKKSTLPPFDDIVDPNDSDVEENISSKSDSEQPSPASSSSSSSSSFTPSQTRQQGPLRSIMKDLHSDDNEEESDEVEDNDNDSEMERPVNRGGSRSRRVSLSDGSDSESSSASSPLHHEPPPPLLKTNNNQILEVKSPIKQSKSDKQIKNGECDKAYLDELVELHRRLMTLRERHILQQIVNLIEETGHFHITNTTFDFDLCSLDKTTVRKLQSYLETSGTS
Large screens that a line does not name were inactive.

Cc1ccc2oc3ccccc3c(=O)c2c1	MITF act 100.7, esBAF inh 61.9
CCCNC(=O)N1C[C@@H](O)COC[C@@H]2O[C@H](CC(=O)O)CC[C@H]21	none (no result: MITF act, SMARCA2 activ, Wnt act)
COc1ccc(C2CC(=O)c3c(O)cc(O)cc3O2)cc1O (stereo not drawn)	esBAF inh 52
COCCNc1oc(-c2ccccc2Cl)nc1C#N	esBAF inh 54.6
O=C(C[C@@H]1CC[C@H](NC(=O)NC2CCCCC2)[C@H](CO)O1)NCc1ccccc1	none (no result: MITF act, SMARCA2 activ, Wnt act)
N#CCC(=O)N/N=C/c1ccc(OS(=O)(=O)c2ccccc2)cc1	none (no result: FGF22 binding, MITF act, esBAF inh, AF4-AF9 inh)
COCCC1CCCCN1C(=O)c1cc(COc2cccc(C(C)=O)c2)on1 (stereo not drawn)	esBAF inh 64.7
Clc1ccc(CSc2nc3ccncc3[nH]2)cc1	Wnt act 37
CCCNC(=O)OCc1cccnc1Sc1ccc(C)cc1	FGF22 binding 42.9
COc1ccc(C(=O)c2ccccc2)cc1	none (no result: esBAF inh)
CCCNC(=O)N(C)C[C@@H]1Oc2ncc(C3=CCCCC3)cc2C(=O)N([C@@H](C)CO)C[C@@H]1C	none (no result: MITF act, SMARCA2 activ, Wnt act)
COc1ccc(N(C(=O)CNC(=O)c2ccco2)C(C(=O)NC2CCCCC2)c2ccncc2)cc1 (stereo not drawn)	none
COCCN(C(=O)CSc1nnc(-c2ccccc2F)n1C)c1c(N)n(Cc2ccccc2)c(=O)[nH]c1=O	FGF22 binding 43
Cc1ccc(-c2nnc(Cc3ccc([N+](=O)[O-])cc3)o2)cc1	MITF act 94, Wnt act inconclusive
N#Cc1ccccc1OCC(=O)OCC(=O)NC1CCCCC1	none
O=c1sc2ccccc2n1CCCOc1ccccc1	esBAF inh 80.6, Wnt act 70.8 (no result: FGF22 binding, AF4-AF9 inh)
C[C@@H]1CN([C@H](C)CO)C(=O)c2cc(C#CCN(C)C)cnc2O[C@@H]1CN(C)C(=O)c1cccc(F)c1	none (no result: MITF act, SMARCA2 activ, Wnt act)
NCC[C@H]1CC[C@@H](NC(=O)c2ccccc2F)[C@@H](CO)O1	none (no result: MITF act, SMARCA2 activ, Wnt act)
COc1ccc(NC(=O)c2ccc3c(c2)CCN3S(C)(=O)=O)cc1	none (no result: MITF act)
CCc1ccccc1NC(=O)c1cnccn1	none (no result: FGF22 binding, Wnt act, AF4-AF9 inh)
CCC(=O)c1c[nH]c(C(=O)N2CCN(c3ccccc3)CC2)c1	FGF22 binding 43 (no result: esBAF inh)
CC1(C)CC(=O)C2=C(C1)NC1=C(C(=O)c3ccccc31)C2c1ccccc1 (stereo not drawn)	none (no result: esBAF inh)
C[C@@H]1CN([C@H](C)CO)C(=O)Cc2cc(NS(=O)(=O)c3cn(C)cn3)ccc2O[C@H]1CN(C)Cc1ccc(C(=O)Nc2ccccc2N)cc1	none (no result: MITF act, SMARCA2 activ, esBAF inh, Wnt act)
COc1ccc2c3c([nH]c2c1)[C@H](CO)N(Cc1ccccc1Cl)CC31CCN(C(C)=O)CC1	none (no result: MITF act, SMARCA2 activ, esBAF inh, Wnt act)
COc1cccc(C(=O)Nc2nc3ccccc3[nH]2)c1	none (no result: FGF22 binding, esBAF inh, Wnt act, AF4-AF9 inh)
c1ccc2sc(-c3ccc4c(c3)OCO4)nc2c1	none (no result: FGF22 binding, SMARCA2 activ, Wnt act, AF4-AF9 inh)
C[C@@H]1CN([C@H](C)CO)C(=O)c2cccc(NS(=O)(=O)c3ccc(F)cc3)c2O[C@@H]1CN(C)CC1CC1	none (no result: MITF act, SMARCA2 activ, Wnt act)
O=C1CSC(=S)N1N=Cc1cccc(OCc2ccccc2)c1	none (no result: MITF act)
Cc1cccnc1NC(=O)/C=C/c1ccc2c(c1)OCO2	MITF act inconclusive (no result: FGF22 binding, Wnt act, AF4-AF9 inh)
COc1ccc(/C=N/NC(=O)c2snnc2C)c(OC)c1OC	FGF22 binding 43
FC(F)(F)c1nnc2ccc(Cl)nn12	none (no result: esBAF inh)
CCOC(=O)Nc1ccc2c(c1)Cc1cc([N+](=O)[O-])ccc1-2	esBAF inh 75
CN(C)C(=O)C[C@H]1CC[C@@H](NC(=O)NC2CCCCC2)[C@@H](CO)O1	none (no result: MITF act, SMARCA2 activ, Wnt act)
Cc1ccnc(Nc2nc(-c3sc(C)nc3C)cs2)c1	esBAF inh 43 (no result: MITF act)
O=C(Nc1nc2ccccc2s1)c1ccccc1[N+](=O)[O-]	esBAF inh 50 (no result: MITF act)
CC12C=CC3(O1)C(C(=O)N1CCCOC13)C2C(=O)O (stereo not drawn)	FGF22 binding 43
COC(=O)[C@H]1[C@H](CO)[C@H]2Cn3c(ccc(-c4ccccc4F)c3=O)[C@H]2N1C(=O)CC1CC1	none (no result: MITF act, SMARCA2 activ, Wnt act)
COc1ccc(C(=O)c2ccc(Br)cc2)cc1	esBAF inh 55.1 (no result: FGF22 binding, AF4-AF9 inh)
COc1ccc(N/N=C(\C#N)C(=N)N2CCOCC2)cc1	none (no result: esBAF inh)
Cc1cc(O)c(-c2cc(C(=O)Nc3cccnc3)[nH]n2)cc1C	MITF act 138, Wnt act 40
COCCNC(=O)c1ccc2c3n(nc2c1)-c1ccc(Cl)cc1CO3	MITF act 87, esBAF inh 63 (no result: AF4-AF9 inh)
Cc1ccc(C(=O)Cn2nnc(-c3cccs3)n2)cc1	Wnt act 39.8
CCOC(=O)c1ccc(-n2c(CN3CCN(CC)CC3)nc3ccc([N+](=O)[O-])cc3c2=O)cc1	SMARCA2 activ 7.9
C[C@H]1CN([C@@H](C)CO)C(=O)Cc2cc(NC(=O)NC3CCCCC3)ccc2O[C@@H]1CN(C)C(=O)Nc1ccc2c(c1)OCO2	none (no result: MITF act, SMARCA2 activ, Wnt act)
C/C(=N\NC(=O)CC#N)c1ccc(Oc2ccccc2)cc1	FGF22 binding 44
C[C@@H]1CCCCO[C@@H](CN(C)C(=O)NC2CCCCC2)[C@H](C)CN([C@@H](C)CO)C(=O)c2cc(NS(C)(=O)=O)ccc2O1	none (no result: MITF act, SMARCA2 activ, Wnt act, AF4-AF9 inh)
COc1ccccc1C(=O)NC(=O)CSc1cccc[n+]1[O-]	FGF22 binding 44 (no result: esBAF inh)
COc1ccc([C@H]2Cc3cccc(O)c3C(=O)O2)cc1O	esBAF inh 55
CCCNC(=O)Nc1ccc2c(c1)OC[C@H](C)N(Cc1ccc(-c3ccccn3)cc1)C[C@@H](C)[C@@H](OC)CN(C)C2=O	none (no result: MITF act, SMARCA2 activ, Wnt act)
O=C(CNC(=O)c1ccco1)N/N=C/c1ccccc1[N+](=O)[O-]	none (no result: FGF22 binding, esBAF inh)
Cn1c(SCc2ccccc2Cl)nnc1-c1cnccn1	esBAF inh 68.4 (no result: FGF22 binding, Wnt act, AF4-AF9 inh)
COc1ccc(N(C(=O)c2cnsn2)C(C(=O)NC2CCCCC2)c2ccncc2)cc1 (stereo not drawn)	FGF22 binding 43.0 (no result: esBAF inh)
CNC[C@H]1Oc2cc(-c3cncnc3)ccc2S(=O)(=O)N([C@@H](C)CO)C[C@H]1C	none (no result: MITF act, SMARCA2 activ, Wnt act)
CCCc1cc(C(=O)N2CCN(C(c3ccccc3)c3ccccc3)CC2)no1	AF4-AF9 inh 49.6
CNS(=O)(=O)c1cccc(C(=O)Nc2cccc(Cl)c2)c1	esBAF inh 48 (no result: FGF22 binding, MITF act, Wnt act, AF4-AF9 inh)
O=[N+]([O-])c1cc(Br)cc(C=Nc2ccc3c(c2)OCO3)c1O	none
Cc1cccc(N2C(=O)CC(N(O)c3ccccc3)C2=O)c1 (stereo not drawn)	esBAF inh 61 (no result: FGF22 binding, MITF act, AF4-AF9 inh)
Cc1ccc(N2CCN(c3ccc(NCc4nc5ccccc5n4C)cc3)CC2)cc1	none (no result: esBAF inh)
